Experimental data: PubChem BioAssay (NCATS)
Results filed as inconclusive are left out. Unmarked numbers belong to inactive results. Activity calls are given as the source filed them. Calls follow the shape of the dose curve; as a rule, active = well fitted curve in the direction sought with a large enough effect; inconclusive = small, poorly fitted or top-dose-only effect, or another doubt; inactive = no such curve, though single readings can be large; an effect the other way counts as inactive or inconclusive.

Tests used:
[1] = BET inhibitor-based combinations targeting novel dependencies in MECOM-rearranged (r) AML: SET-2 cell line (AID 2202231); details: SET-2 AML cells viability, CellTiter-Glo luminescence, 48 h; viability: stronger effect = lower value, concentration not given here; also: nearly all actives have a fitted effect of over 35% in size;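 as to viability: plate controls were DMSO treated cells for no effect and wells without cells for full effect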
Method in brief: (§1)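 A 48 hr incubation preceded viability reading by CellTiter-Glo, with 15 min room-temperature development. Dose series had 11 points; normalization used DMSO and empty wells; AUC was computed and mean-centered per line as Z-AUC.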

[2] = BET inhibitor-based combinations targeting novel dependencies in MECOM-rearranged (r) AML: HNT-34 cell line (AID 2202234); also: nearly all actives have a fitted effect of over 35% in size
Method in brief: (§2)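 Each compound is tested in an 11-point concentration series against 500 seeded cells/well for 48 hr. The luminescent viability signal is normalized to DMSO and blank wells, then reduced to AUC and a cell-line-centred Z-AUC.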

[3] = BET inhibitor-based combinations targeting novel dependencies in MECOM-rearranged (r) AML: UCSD-AML1 cell line (AID 2202235); also: nearly all actives have a fitted effect of over 40% in size
Method in brief: as §2

[4] = BET inhibitor-based combinations targeting novel dependencies in MECOM-rearranged (r) AML: AML-191 cell line (AID 2202236; also: nearly all actives have a fitted effect of over 35% in size)
Method in brief: as §1

[5] = BET inhibitor-based combinations targeting novel dependencies in MECOM-rearranged (r) AML: MV-4-11 cell line (AID 2202233); also: nearly all actives have a fitted effect of over 45% in size
Method in brief: as §2

[6] = BET inhibitor-based combinations targeting novel dependencies in MECOM-rearranged (r) AML: AML-194 cell line (AID 2202237; also: nearly all actives have a fitted effect of over 40% in size)
Method in brief: as §1
Potency is read from the fitted curve at half-maximal effect.

NS(=O)(=O)c1ccc(Cc2c(-c3cccc(-c4ccccc4)c3)nn(-c3nc(C(=O)O)cs3)c2CC2CC2)cc1
viability [1]: 106%
Potency [2]: inactive
Potency [3]: inactive
Potency [4]: 7420 nM (active)

COc1cc2c3c(n(CCCN4CCOCC4)c(=O)c2cc1OC)-c1cc2c(cc1C3=O)OCO2
Potency [1]: 105 nM (active)
Potency [5]: 83.3 nM (active)
Potency [4]: 105 nM (active)

COc1ccc(S(=O)(=O)N(C(C)=O)c2ccccc2/C=C/c2cc[n+]([O-])cc2)cc1
Potency [1]: 2630 nM (active)
Potency [3]: 1320 nM (active)
Potency [4]: 1180 nM (active)

Clc1cccc(C(c2ccc3nc[nH]c3c2)n2ccnc2)c1 (centres undefined)
viability [1]: 113%
Potency [3]: inactive
Potency [4]: inactive
Potency [6]: inactive

Cc1cc(Nc2ncnc3ccc(NC4=NC(C)(C)CO4)cc23)ccc1Oc1ccn2ncnc2c1
Potency [1]: 20900 nM (active)
Potency [3]: inactive

COC(=O)N(CC(=O)O)Cc1cccc(OCc2nc(-c3ccc(Cl)cc3)oc2C)c1
viability [1]: 89%
Potency [3]: inactive
Potency [4]: inactive

CC[C@H](CO)Nc1nc(NCc2ccccc2)c2ncn(C(C)C)c2n1
Potency [1]: 26300 nM (active)
Potency [3]: 26300 nM (active)
Potency [4]: 23500 nM (active)

CCOC(=O)[C@@]1(CCCCCCOc2ccc(Cl)cc2)CO1
viability [1]: 92%
Potency [3]: inactive
Potency [6]: inactive

O=S(=O)(c1cccc2cnccc12)N1CCCNCC1
viability [1]: 101%
Potency [2]: inactive
Potency [4]: inactive
Potency [6]: inactive

CC1(C)SCCN(S(=O)(=O)c2ccc(OCC#CCO)cc2)[C@H]1C(=O)NO
viability [1]: 96.5%
Potency [4]: inactive

[2H]C([2H])([2H])C(O)([C@@H](C)/C=C/[C@@H](C)[C@H]1CC[C@H]2/C(=C/C=C3C[C@@H](O)C[C@H](O)C3)CCC[C@]12C)C([2H])([2H])[2H]
viability [1]: 79.5%
Potency [4]: 14800 nM (active)

CC/C(=C(/c1ccc(/C=C/C(=O)O)cc1)c1ccc2[nH]ncc2c1)c1ccc(F)cc1Cl
viability [1]: 98.4%
Potency [3]: inactive
Potency [4]: inactive
Potency [6]: inactive

CO[C@H]1/C=C/O[C@@]2(C)Oc3c(C)c(O)c4c(O)c(c(/C=N/N5CCN(C)CC5)c(O)c4c3C2=O)NC(=O)/C(C)=C\C=C\[C@H](C)[C@H](O)[C@@H](C)[C@@H](O)[C@@H](C)[C@H](OC(C)=O)[C@@H]1C
viability [1]: 90.8%
Potency [3]: inactive
Potency [4]: inactive
Potency [6]: inactive

CN[C@@H](C)C(=O)N[C@H](C(=O)N1CCC[C@H]1C(=O)Nc1sc(-c2ncco2)nc1-c1ccccc1)C1CCCCC1
viability [1]: 112%
Potency [3]: 1180 nM (active)
Potency [6]: inactive

CC[C@H]1OC(=O)[C@H](C)[C@@H](O[C@H]2C[C@@](C)(OC)[C@@H](O)[C@H](C)O2)[C@H](C)[C@@H](O[C@@H]2O[C@H](C)C[C@H](N(C)C)[C@H]2O)[C@](C)(O)C[C@@H](C)CN(C)[C@H](C)[C@@H](O)[C@]1(C)O
Potency [1]: 468 nM (active)
Potency [3]: inactive
Potency [6]: inactive

FC(F)(F)c1ccc(CNc2ccc(Cc3c[nH]c4ncc(Cl)cc34)cn2)cn1
viability [1]: 110%
Potency [3]: inactive
Potency [6]: inactive

COc1ccc2c(c1)C(c1ccc(F)cc1)=C(CN1CCCC1)CO2
viability [1]: 95.4%
Potency [4]: inactive
Potency [6]: inactive

O=C1NC(=O)[C@@H](c2cn3c4c(cccc24)CCC3)[C@@H]1c1c[nH]c2ccccc12
Potency [1]: 1320 nM (active)
Potency [2]: 934 nM (active)
Potency [4]: 934 nM (active)
Potency [6]: 934 nM (active)

COC(=O)[C@H]1[C@@H](O)[C@@]2(O)c3c(OC)cc(O[C@@H]4O[C@@H]([C@@H](O)CO)CO[C@H]4OC)cc3O[C@@]2(c2ccc(OC)cc2)[C@@H]1c1ccccc1
viability [1]: 77.8%
Potency [4]: inactive
